From PubChem BioAssay (EPA / NIEHS)
Inconclusive results are not listed. Calls of active or inactive are those of the source. How the source made its calls, unless noted: active means hit-call score of the fitted dose curve at least 0.9, where 1 is the maximum; inconclusive means response in the unintended direction; inactive means score below 0.9.

What was measured:
[1] = CCTE_Shafer_MEA_acute_AB: CCTE's Alamar Blue Assay for Cytotoxicity in the Neural Acute Assay, Shafer Lab (AID 2284069);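 further: active compounds lower the viability signal compared with DMSO wells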
Procedure, shortened: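 Read-out: resazurin fluorescence (ex 544, em 590 nm) after CTB reagent at 1:6 dilution in fresh media. Cells: primary rat cortical neuron networks, DIV 13 or 15, chemically exposed on MEA plates; DMSO as negative control/baseline.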

[2] = CCTE_Shafer_MEA_acute_LDH: CCTE's Lactate Dehydrogenase Assay for Cytotoxicity in the Neural Acute Assay, Shafer Lab (AID 2284086);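 further: active means LDH release rises above DMSO vehicle level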
Procedure, shortened: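 Rat cortical neurons cultured on microelectrode arrays; baseline 40-min recording, compound added, second 40-min recording; medium then sampled for released LDH (colorimetric kit, 490 nm). DMSO = negative control.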

[3] = system: DIO3 (gene 1735); test: CCTE_GLTED_hDIO3: CCTE's human Deiodinase 3 (DIO3) Inhibition Assay, Great Lakes Toxicology and Ecology Division (GLTED) Lab (AID 2284055);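 on AC50: potency is for inhibition seen as loss of released iodide signal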
Procedure, shortened: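 Absorbance from the Sandell-Kolthoff reaction reports iodide released by human DIO3 during a 3-hour incubation with chemical. Inhibition scored as signal loss against DMSO controls.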

[4] = CCTE_Shafer_MEA_dev_LDH: CCTE's Lactate Dehydrogenase Assay for Cytotoxicity in the Neural Network Formation Assay, Shafer Lab (AID 2284068);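 further: exposure for twelve days from plating with re-dosing on DIV 5 and 9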
Procedure, shortened: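 Rat cortical primary neurons, MEA culture; dosing day 0–12, full medium plus compound exchange DIV 5, 9. Read-out: LDH enzyme activity, spectrophotometric. DMSO = negative control/baseline; signal loss → cytotoxicity.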

[5] = CCTE_Shafer_MEA_dev_AB: CCTE's Alamar Blue Assay for Cytotoxicity in the Neural Network Formation Assay, Shafer Lab (AID 2284083);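 further: resazurin reduction fluorescence as viability of cultured neurons; twelve days of exposure from plating with re-dosing on DIV 5 and 9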
Procedure, shortened: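 Rat cortical primary cultures, 1.5 x 10^5 cells/well on MEA; continuous compound exposure over 12 days of network development, re-dosed with full medium change DIV 5 and 9. Alamar Blue fluorescence; loss of signal = cytotoxicity vs DMSO baseline.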

[6] = CCTE_Shafer_MEA_dev_mutual_information_norm: CCTE's Neural Network Formation Assay for Mutual Information Normalization, Shafer Lab (AID 2284091; active means hit-call score of the fitted dose curve at least 0.9, where 1 is the maximum; inactive means score below 0.9;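 on AC50: potency is for a decrease in mutual information relative to DMSO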)
Procedure: CCTE_Shafer_MEA_dev assay is conducted using Axion Biosystems 48 well microelectrode array (MEA) plates and Maestro recording system. Each well of the MEA plate contains a grid of 16 microelectrodes embedded in the culture surface. Electrically active cells, such as neurons, can be cultured over the electrodes, and electrical activity in these cells can be recorded extracellularly. The spontaneous firing of neurons is captured from each electrode on a microsecond timescale providing both temporally and spatially precise data. […] The CCTE_Shafer_MEA_dev assay uses primary cultures of rat cortical neurons. Recordings are made on days post-plating 5, 7, 9 and 12. As these cultures mature over time, neural networks develop functional activity and form cohesive networks in which electrical activity can be highly coordinated. CCTE_Shafer_MEA_dev_mutual_information_norm is 1 of 19 assay components of the CCTE_Shafer_MEA_dev assay. It is a measure of shared information between electrodes during a recording in a microelectrode array (MEA) using Axion Biosystems Maestro 768 channel amplifier with the AxIS adaptive spike detector. To collapse across multiple recordings made on days post-plating 5, 7, 9 and 12, the trapezoidal area-under-the-curve of the component is calculated.Data from the assay component CCTE_Shafer_MEA_dev_mutual_information_norm was analyzed into 1 assay endpoint. This assay endpoint, CCTE_Shafer_MEA_dev_mutual_information_norm, was analyzed in the negative analysis fitting direction relative to DMSO as the negative control and baseline of activity. Using a type of functional reporter, gain or loss-of-signal activity can be used to understand electrical activity.
On the day prior to culture, each well was coated thoroughly with 150 uL of 0.05% polyethyleneimine (PEI, Sigma Cat P3143) in 50 mM HEPES (Sigma Cat H7523) at a pH of 8. The plate was incubated at 37C for one hour. PEI was rinsed out with 500 uL of sterile water three times. Plates were stored at 4C until the day of culture. This culture was plated at a seeding density of 1.5 x 10^5 cells/well on a 48-well MEA plate, prepared as described above. Cells were administered via a 25 uL media/laminin ([…]; Sigma Cat L2020-1MG) drop directly onto the microelectrode array, as adding the cells with the laminin results in better attachment than pre-coating with laminin. After 2 hours, an additional 475 uL of cortical media was added and the cells returned to the incubator. Exposure starts at day 0 of plating and is continued over twelve days of network development until the experiment is terminated. Cells are fed with fresh medium on DIV 5 and 9, following the recordings on those days. The entire volume of media in the well is exchanged and any vehicle or compound treatment is renewed. Complete details are found in OP-NHEERL/ISTD/SBB/TJS/2015-03-r0 (available on request, email shafer.tim@epa.gov). Measurement of the electrical activity is non-invasive, and recordings can be made from the same plate over multiple different days of the culture. In cortical neurons, this allows for the measurement of extracellular action potentials over the period during which networks form in the MEA plate.

[7] = CCTE_Shafer_MEA_dev_correlation_coefficient_mean: CCTE's Neural Network Formation Assay for Mean Correlation Coefficient, Shafer Lab (AID 2284093; active means hit-call score of the fitted dose curve at least 0.9, where 1 is the maximum; inactive means score below 0.9;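 on AC50: well mean pairwise spike train correlation integrated as AUC over recording days 5 to 12; potency fitted for loss of correlation relative to DMSO vehicle wells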)
Procedure, shortened: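 Rat cortical cultures, 1.5 x 10^5 cells/well, dosed from day 0 for 12 days. Spontaneous spikes recorded DIV 5/7/9/12; electrode-pair correlation coefficients averaged, AUC taken. Fit in loss direction vs DMSO.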

[8] = UKN5_HCS_SBAD2_cell_viability: Viability Assessment in the University of Konstanz (UKN) Leist Lab Neurite Outgrowth Assay in human iPSC-derived immature Dorsal Root Ganglia Neurons (UKN5) (AID 2284056; active means hit-call score of the fitted dose curve at least 0.9, where 1 is the maximum; inactive means score below 0.9)
Procedure, shortened: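 iPSC-derived immature peripheral neurons (SBAD2) seeded on Matrigel with CHIR99021, SU5402 and DAPT, dosed 1 h later for 24 h. Viability from Hoechst H-33342 and calcein-AM live staining, high-content imaging; bidirectional fit versus DMSO.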

[9] = UKN5_HCS_SBAD2_neurite_outgrowth: University of Konstanz (UKN) Leist Lab Neurite Outgrowth Assay in human iPSC-derived immature Dorsal Root Ganglia Neurons (UKN5) (AID 2284070; active means hit-call score of the fitted dose curve at least 0.9, where 1 is the maximum; inactive means score below 0.9); details: actives raise or lower the signal
Procedure, shortened: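 Read-out: calcein-AM-stained neurite area by high-content imaging, Hoechst H-33342 for viability, after 24 h exposure of iPSC-derived immature dorsal root ganglia neurons. Activity fitted in both directions relative to DMSO baseline.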

[10] = UKN2_HCS_IMR90_neural_migration: University of Konstanz (UKN) Leist Lab Neural Crest Cell Migration Assay in human induced IMR90 Pluripotent Stem Cells (UKN2) (AID 2284204; active means hit-call score of the fitted dose curve at least 0.9, where 1 is the maximum; inactive means score below 0.9); details: actives raise or lower the signal
Procedure, shortened: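 iPSC-derived IMR90 neural crest cells seeded around stoppers on PLO/laminin/fibronectin; migration started in N2-S medium with EGF/FGF, compounds added after 24 h for 24 h. Migration into cell-free area imaged after calcein-AM/Hoechst staining; bidirectional fit versus DMSO.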

NC(=Nc1ccccc1)Nc1ccccc1
outcome [1]: inactive
outcome [2]: inactive

O=C(O)CN(CC(=O)O)CC(=O)O
outcome [2]: inactive

CCCCCCCCCCCCCCCCO
outcome [3]: inactive

CC1=C(C)S(=O)(=O)CCS1(=O)=O
outcome [2]: inactive

COc1ccc(OC(F)(F)F)cc1CN[C@H]1CCCN[C@H]1c1ccccc1
outcome [1]: inactive
outcome [2]: inactive

CN(C)C(=O)NC1(c2ccccc2)CCN(CCC[C@]2(c3ccc(Cl)c(Cl)c3)CCCN(C(=O)c3ccccc3)C2)CC1
outcome [1]: inactive
outcome [2]: inactive

CC(=O)CC(c1ccccc1)c1c(O)c2ccccc2oc1=O (stereo unspecified)
outcome [4]: inactive
outcome [5]: inactive
outcome [6]: inactive
outcome [7]: inactive

O=Cc1ccccc1C=O
AC50 [3]: 2.92 µM (active)

CN(C)C(=O)NC1(c2ccccc2)CCN(CC[C@@]2(c3ccc(F)c(F)c3)CN(C(=O)c3ccccc3)CCO2)CC1
outcome [1]: inactive
outcome [2]: inactive

Cc1cc(SC2=C(O)C[C@@](CCc3ccc(N)cc3)(C(C)C)OC2=O)c(C(C)(C)C)cc1CO
outcome [2]: inactive

CN(C)CCCN1c2ccccc2Sc2ccc(Cl)cc21
AC50 [3]: 158 µM (active)
AC50 [8]: 13.7 µM (active)
AC50 [4]: 5.01 µM (active)
outcome [1]: inactive
AC50 [9]: 6.11 µM (active)
AC50 [5]: 15 µM (active)
outcome [2]: inactive
AC50 [6]: 5.4 µM (active)
AC50 [7]: 5.87 µM (active)
AC50 [10]: 8.89 µM (active)

CC(C)COC(=O)CCCCC(=O)OCC(C)C
outcome [1]: inactive
outcome [2]: inactive

CC(=O)O[C@]1(C(C)=O)CC[C@H]2[C@@H]3C=C(Cl)C4=CC(=O)[C@@H]5C[C@@H]5[C@]4(C)[C@H]3CC[C@@]21C
AC50 [3]: 5.1 µM (active)

O=C1OC(c2ccc(O)cc2)(c2ccc(O)cc2)c2ccccc21
outcome [1]: inactive
